For six molecules, Potency and activity change, negative = inhibition results are on record in PubChem BioAssay (NCATS).

Calls of active or inactive are those of the source. Entries that show only a call come without a potency. Calls follow the shape of the dose curve; as a rule, active = well fitted inhibition curve with a large enough effect; inconclusive = small, poorly fitted or top-dose-only effect; inactive = flat fitted curve, though single readings scatter.

The assay addresses Luciferin 4-monooxygenase (Photinus pyralis) (UniProt P08659). Put plainly: Primary firefly luciferase (FLuc) qHTS assay for identification of artifact compounds. (AID 1845220). Also: nearly all actives have a fitted effect of over 60% in size. To be noted: purified firefly luciferase, luminescence, 5 min; series mostly up to 54.1 µM. The procedure, abridged: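 qHTS, 15 min compound preincubation with substrate (10 uM luciferin, 10 uM ATP) at RT, then 10 nM FLuc; 5 min; luminescence; % inhibition vs no-enzyme/DMSO controls, 4-parameter Hill fit.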
As to `C=C(C)C(=O)O[C@H]1C[C@@](C)(OC(C)=O)[C@@]2(O)CC[C@@](C)(O)[C@H](OC(C)=O)[C@@]23OC(=O)C(COC)=C13`, the Potency result was “inactive”. On to `C/C=C(\C)C(=O)OC[C@H]1O[C@H](O[C@H]2O[C@H](CO)[C@@H](OC(=O)/C(C)=C/C)[C@H](O)[C@H]2O[C@@H]2O[C@H](CO)[C@@H](O)[C@H](O)[C@H]2O)[C@H](O[C@@H]2O[C@H](CO)[C@@H](O)[C@H](O)[C@H]2O)[C@@H](O)[C@@H]1O`, for which the activity change, negative = inhibition is 1.93% [at 11.6 µM] (inactive).

Take `O=C(O)Cc1nn(Cc2nc3cc(C(F)(F)F)ccc3s2)c(=O)c2nccnc12`: the Potency result was “inactive”. For the molecule `COc1cc(C(C)=O)ccc1O[C@@H]1O[C@H](CO[C@@H]2O[C@@H](C)[C@H](O)[C@@H](O)[C@H]2O)[C@@H](O)[C@H](O)[C@H]1O`, the Potency result was “inactive”. As for `COC(=O)C1(Cc2ccc(O)cc2)OC(=O)C(OC)=C1c1ccc(O)cc1` (stereo unspecified), the Potency entry is “inactive”. Regarding `c1nc(NC2CCCCCC2)c2cc(CNC[C@H]3CCCO3)sc2n1`, the Potency entry was “inactive”.
